Values joined by “and” are separate entries in the source; they are usually repeats but may differ in a detail not shown here. Equal entries are not always repeated. Results filed as inconclusive are left out. Where a call stands in place of a potency, no number is given. Where a structure was tested more than once in an assay, its records may differ in their call. Active and inactive are the calls of the source. Unless noted, the call rests on the fitted dose curve; in most records, active means well fitted cell-killing curve with a large enough effect in the repeat runs; inconclusive means weak or mixed curves, or effect the other way; inactive means no such curve, though single readings can be large or run the other way.
Biological target: Peroxisome proliferator-activated receptor delta (Homo sapiens) (UniProt Q03181)
Sequence (Q03181 whole entry, looked up): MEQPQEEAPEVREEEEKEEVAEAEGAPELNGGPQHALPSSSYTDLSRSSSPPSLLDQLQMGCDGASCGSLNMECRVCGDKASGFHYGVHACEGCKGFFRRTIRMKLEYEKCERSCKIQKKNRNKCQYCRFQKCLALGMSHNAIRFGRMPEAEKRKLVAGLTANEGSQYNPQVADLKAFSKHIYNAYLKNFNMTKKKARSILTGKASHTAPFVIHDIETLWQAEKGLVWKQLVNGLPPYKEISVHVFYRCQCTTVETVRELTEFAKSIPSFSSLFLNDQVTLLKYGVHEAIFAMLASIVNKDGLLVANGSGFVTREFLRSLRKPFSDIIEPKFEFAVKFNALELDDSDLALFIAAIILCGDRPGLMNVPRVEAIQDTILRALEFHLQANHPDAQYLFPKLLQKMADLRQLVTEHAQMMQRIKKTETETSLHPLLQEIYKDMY
Test: qHTS assay to identify small molecule antagonists of the peroxisome proliferator-activated receptor delta (PPARd) signaling pathway (AID 743215; active means well fitted inhibition curve with a large enough effect in the signal ratio in the repeat runs, not every such curve was filed as active; the % refers to the signal ratio;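 further: cells stimulated with agonist L165041 at 300 nM final during compound exposure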)
Settings: HEK293H PPARd-UAS-bla, beta-lactamase FRET ratio, antagonist, 17 h; series mostly up to 62 µM; ratio activity, negative = inhibition: at the top concentration
Summary of the method: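 Read-out is beta-lactamase FRET fluorescence, measured 2 h after substrate addition at room temperature. Beforehand, UAS-bla HEK293H cells carrying the PPARd reporter were exposed to compounds with L165041 at 300 nM final for 17 h at 37 C.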

SMILES	outcome	ratio activity, negative = inhibition
c1ccc2c(c1)ccc1ncccc12	inactive	–
Cc1ccc(C(C)(C)C)cc1	inactive	–
c1ccc2cc3ccccc3cc2c1	–	-4.85% [at 80.4 µM] (inactive)
Cc1ccc(S(=O)(=O)NCl)cc1	–	-4.85% [at 80.4 µM] (inactive)
CC(C)(Oc1ccc(Cl)cc1)C(=O)O	inactive	–
Brc1nc2ccccc2s1	inactive	–
Cc1ccc(C)c(O)c1	inactive	–
CC(=O)Nc1ccc2c(c1)Cc1cc(NC(C)=O)ccc1-2	–	2.41% (inactive)
CCCCCCC(C)O (configuration not stated)	inactive	–
c1ccc2ncccc2c1	inactive	–
Cc1ccc([N+](=O)[O-])c(C)c1	–	9.16% (inactive)
Nc1cc(Cl)c(N)c(Cl)c1	inactive	–
O=C(O)CCCC(=O)O	inactive	–
COC(=O)C(C)Oc1ccc(Oc2ncc(C(F)(F)F)cc2Cl)cc1 (configuration not stated)	–	-19.2% [at 80.4 µM] (inactive)

Biological target: Bile acid receptor (Homo sapiens) (UniProt Q96RI1)
Sequence (Q96RI1 whole entry, looked up): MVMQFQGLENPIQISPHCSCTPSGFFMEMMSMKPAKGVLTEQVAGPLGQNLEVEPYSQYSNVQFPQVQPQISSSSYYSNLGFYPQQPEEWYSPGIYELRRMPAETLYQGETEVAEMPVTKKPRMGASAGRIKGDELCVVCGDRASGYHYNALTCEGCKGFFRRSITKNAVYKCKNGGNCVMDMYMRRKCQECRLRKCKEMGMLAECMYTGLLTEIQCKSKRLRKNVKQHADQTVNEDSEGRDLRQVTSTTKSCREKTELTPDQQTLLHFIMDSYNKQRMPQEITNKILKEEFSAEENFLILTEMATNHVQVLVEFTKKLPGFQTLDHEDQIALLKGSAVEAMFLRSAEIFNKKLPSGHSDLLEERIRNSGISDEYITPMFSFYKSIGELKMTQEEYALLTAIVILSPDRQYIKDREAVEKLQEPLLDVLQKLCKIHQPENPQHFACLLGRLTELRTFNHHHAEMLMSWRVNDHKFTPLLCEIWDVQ
Test: qHTS assay to identify small molecule antagonists of the farnesoid-X-receptor (FXR) signaling pathway (AID 743217; active means well fitted inhibition curve with a large enough effect in the signal ratio in the repeat runs, not every such curve was filed as active; the % refers to the signal ratio)
Settings: HEK293T FXR-UAS-bla, beta-lactamase ratio, CDCA-stimulated, 16 h; series mostly up to 62.6 µM; activity change, negative = inhibition: at the top concentration
Summary of the method: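 HEK 293T FXR-UAS-bla, 5000 cells/well; compound + CDCA 50 uM final; 16 h, 37 °C; B/G FRET substrate 2 h RT; fluorescence.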

SMILES	Potency	activity change, negative = inhibition
CCCCCCCCCCCCO	inactive	–
c1ccc2cc3ccccc3cc2c1	inactive	–
CCO[Si](CCCNC(N)=O)(OCC)OCC	inactive	–
CC/C=C\C/C=C\C/C=C\CCCCCCCC(=O)O	–	2.3% (inactive)
Brc1nc2ccccc2s1	inactive	–
CN(C)/N=N/c1nc[nH]c1C(N)=O	inactive	–
Cc1ccc(C)c(O)c1	inactive	–
CCCCCCOCCOCCO	inactive	–
COC(=O)c1ccc(C)cc1	inactive	–
COc1cc([C@H]2Oc3cc([C@H]4Oc5cc(O)cc(O)c5C(=O)[C@@H]4O)ccc3O[C@@H]2CO)ccc1O	inactive	–
NCCOCCO	inactive	–
Cc1ccc([N+](=O)[O-])c(C)c1	–	-0.143% (inactive)
Nc1cc(Cl)c(N)c(Cl)c1	–	-0.587% (inactive)
c1ccc2c(c1)ccc1cc3c(ccc4ccccc43)cc12	inactive	–
C=CC(=O)OCCCC	inactive	–

System: not listed separately
Test: qHTS assay to identify small molecule agonists of the farnesoid-X-receptor (FXR) signaling pathway - cell viability counter screen (AID 743218); further: nearly all actives have a fitted effect of over 45% in size; further: potency means the concentration at half of the fitted maximal effect
Settings: FXR-bla HEK293T viability, CellTiter-Glo luminescence, 16 h; series mostly up to 62.6 µM; viability change, negative = cytotoxic: at the top concentration
Summary of the method: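 HEK 293T FXR-bla cells; 5 h pre-incubation, 16 h compound exposure at 37 C; LiveBLAzer substrate 2 h RT, then CellTiter-Glo 30 min RT, luminescence.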

SMILES	Potency	viability change, negative = cytotoxic
COCCOCCOCCO	inactive	–
c1ccc2c(c1)ccc1ncccc12	inactive	–
Cc1ccc(C(C)(C)C)cc1	inactive	–
CCCCCCCCCCCCO	inactive	–
c1ccc2cc3ccccc3cc2c1	–	6.41% (inactive)
CCO[Si](CCCNC(N)=O)(OCC)OCC	inactive	–
Cc1ccc(S(=O)(=O)NCl)cc1	inactive	–
CCC/C=C/C=O	inactive	–
Cc1ccc(N)c([N+](=O)[O-])c1	–	-5.72% (inactive)
CC(C)(Oc1ccc(Cl)cc1)C(=O)O	inactive	–
CC/C=C\C/C=C\C/C=C\CCCCCCCC(=O)O	–	3.14% (inactive)
C1COCCN1	–	-0.0899% [at 81.1 µM] (inactive)
Brc1nc2ccccc2s1	–	-11.9% (inactive)
CN(C)/N=N/c1nc[nH]c1C(N)=O	inactive	–
Cc1ccc(C)c(O)c1	inactive	–
CCCCCCOCCOCCO	–	12.1% (inactive)
COC(=O)c1ccc(C)cc1	inactive	–
COc1cc([C@H]2Oc3cc([C@H]4Oc5cc(O)cc(O)c5C(=O)[C@@H]4O)ccc3O[C@@H]2CO)ccc1O	–	27.1% (inactive)
NCCOCCO	inactive	–

SMILES	Potency	viability change, negative = cytotoxic
C[C@]12C=CC(=O)C=C1CC[C@H]1[C@@H]3C[C@@H](O)[C@](O)(C(=O)CO)[C@@]3(C)C[C@H](O)[C@@]12F	inactive	–
O=S1(=O)CCCO1	inactive	–
CC(=O)Nc1ccc2c(c1)Cc1cc(NC(C)=O)ccc1-2	inactive	–
COc1ccc(C(=O)c2ccccc2O)c(O)c1	inactive	–
CCCCCCC(C)O (configuration not stated)	inactive	–
CC1(C)C(C=C(Cl)Cl)C1C(=O)OCc1cccc(Oc2ccccc2)c1 (configuration not stated)	inactive	–
Nc1ccc(O)c(N)c1	inactive	–
c1ccc2ncccc2c1	inactive	–
NC[C@H](O)c1ccc(O)c(O)c1	inactive	–
OC[C@@H](O)[C@@H](O[C@@H]1O[C@H](CO)[C@H](O)[C@H](O)[C@H]1O)[C@H](O)[C@@H](O)CO	–	24.3% (inactive)
C=C[C@@]1(C)CC(=O)[C@]2(O)[C@@]3(C)[C@@H](O)CCC(C)(C)[C@@H]3[C@H](O)[C@H](OC(C)=O)[C@@]2(C)O1	9.77 µM (active) and 8.41 µM (active)	–
Cc1ccc([N+](=O)[O-])c(C)c1	inactive	–
Clc1ccc(Sc2cc(Cl)c(Cl)cc2Cl)cc1	–	15.8% (inactive)
Nc1cc(Cl)c(N)c(Cl)c1	inactive	–
O=C(O)CCCC(=O)O	–	-0.211% (inactive)
c1ccc2c(c1)ccc1cc3c(ccc4ccccc43)cc12	inactive	–
COC(=O)C(C)Oc1ccc(Oc2ncc(C(F)(F)F)cc2Cl)cc1 (configuration not stated)	inactive	–
C=CC(=O)OCCCC	inactive	–
CCC(=O)O[C@H]1[C@H](O[C@@H]2[C@@H](C)[C@H](O[C@H]3C[C@@](C)(OC)[C@@H](O)[C@H](C)O3)[C@@H](C)C(=O)O[C@H](CC)[C@@](C)(O)[C@H](O)[C@@H](C)C(=O)[C@H](C)C[C@@]2(C)O)O[C@H](C)C[C@@H]1N(C)C	32.5 µM (active) and inactive	–

Biological target: Bile acid receptor (Homo sapiens) (UniProt Q96RI1)
Test: qHTS assay to identify small molecule agonists of the farnesoid-X-receptor (FXR) signaling pathway (AID 743220; active means well fitted activation curve with a large enough effect in the signal ratio in the repeat runs, not every such curve was filed as active; the % refers to the signal ratio)
Settings: HEK293T FXR-UAS-bla, beta-lactamase FRET ratio, 16 h; series mostly up to 62.6 µM; activation: at the top concentration
Summary of the method: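 Beta-lactamase reporter under UAS control in GeneBLAzer FXR HEK 293T cells (5000/well) measured with LiveBLAzer FRET substrate after 2 h at room temperature. Compound exposure lasted 16 h at 37C.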

SMILES	outcome	activation
CCCCCCCCCCCCO	inactive	–
c1ccc2cc3ccccc3cc2c1	inactive	–
CCO[Si](CCCNC(N)=O)(OCC)OCC	inactive	–
CC/C=C\C/C=C\C/C=C\CCCCCCCC(=O)O	–	-1.15% (inactive)
Brc1nc2ccccc2s1	inactive	–
CN(C)/N=N/c1nc[nH]c1C(N)=O	–	-2.92% [at 81.1 µM] (inactive)
Cc1ccc(C)c(O)c1	inactive	–
CCCCCCOCCOCCO	inactive	–
COC(=O)c1ccc(C)cc1	inactive	–
COc1cc([C@H]2Oc3cc([C@H]4Oc5cc(O)cc(O)c5C(=O)[C@@H]4O)ccc3O[C@@H]2CO)ccc1O	inactive	–
NCCOCCO	inactive	–
Cc1ccc([N+](=O)[O-])c(C)c1	inactive	–
Nc1cc(Cl)c(N)c(Cl)c1	inactive	–
c1ccc2c(c1)ccc1cc3c(ccc4ccccc43)cc12	–	-1.34% (inactive)
C=CC(=O)OCCCC	inactive	–

Reference: PubChem BioAssay (Tox21)
